Most compounds without a hit are left out; they make up all but 0.5% or so of the library.
phage Ecoli inh: E. coli growth loss with phage present | growth absorbance | inhibition, % at 11.9 µM | actives 0.26% (n = 360,000) | AID 651602; in the data active = inhibition above about 11%
E coli growth-1: inhibitors of Escherichia coli growth. OD600, 23 h; stronger effect = lower value. OD600 absorbance (concentration not given with the values). actives 0.21% (n = 330,000);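 active = OD600 absorbance below the run mean of sample wells minus 3.6 SD, in any replicate, cut at about 0.56 in these data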
AddAB inh: less growth of phage-infected E. coli with AddAB; E. coli expressing H. pylori AddAB, absorbance growth; inhibition, % at 11.9 µM; actives 0.29% (n = 330,000); AID 435030; in the data active = inhibition above about 12%;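 also: 0% = vehicle wells of infected cells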
E coli growth-2: counter-screen for AddAB inhibitors: E. coli growth inhibition. E. coli V3065 growth, OD600 absorbance, 18 h. inhibition, % at 11.9 µM. actives 0.27% (n = 330,000). AID 449728;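 active = inhibition above the campaign's mean inhibition across all tested compounds plus 3 SD, cut at about 9.9% in these data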;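 also: uninfected addAB+ strain grown without phage in ampicillin broth; 0% = DMSO wells and 100% = ciprofloxacin 0.95 µg/ml wells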
Tat transport: blocks Tat-dependent protein export in E. coli. E. coli MC4100 TorA-mCherry Tat export, fluorescence. inhibition, % at 10 µM. actives 0.036% (n = 340,000). AID 488895;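 active = mean replicate inhibition at least 50% and at least half of replicates individually reaching 50%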;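 also: exported cargo escapes ClpAP degradation while cytoplasmic cargo is degraded and loses fluorescence; 0% = median of neutral control wells and 100% = median of NaSCN control wells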
Starred values were filed as active, the others as inactive; · = not tested or not shown.

SMILES | phage Ecoli inh | E coli growth-1 | AddAB inh | E coli growth-2 | Tat transport
Cc1ccc(C2C3C(=O)N(C)C(=O)C3[C@]3(Cc4ccccc4)C(=O)N(Cc4ccccn4)CC(=O)N23)o1 (some centres not stated) | · | 0.703 | · | · | ·
O=C(CN1C(=O)COc2ccccc21)NNC(=O)Nc1ccccc1F | 1.9 | 0.693 | 3.2 | -1.4 | -6.4
O=C(/C=C/c1ccccc1)NC(=S)NNC(=O)c1cnccn1 | 8.9 | · | 11.0 | 11.3* | 2.4
Cn1nc(-c2ccc(Cl)cc2)nc2c(=O)n(C)c(=O)nc1-2 | · | 0.48* | 7.8 | 8.4 | -11.8
CCC(C)C(NC(=O)OC(C)(C)C)c1cn(C(CCC(=O)OC(C)(C)C)C(=O)N2CCN(C(=O)OC(C)(C)C)CC2)nn1 (configuration not stated) | · | 0.685 | · | · | ·
O=C1c2cc(Br)ccc2N(Cc2ccc(Br)cc2)S(=O)(=O)C1c1cc(Cl)c(Cl)cc1[N+](=O)[O-] (configuration not stated) | · | · | 9.9 | 12.2* | -1.8
Clc1ccc(OCCCNCc2ccccc2)c2ccccc12 | 4.4 | 0.395* | 1.1 | 0.9 | -9.5
Nc1ccccc1SCc1cn2cccnc2n1 | 3.2 | 0.726 | 2.6 | 1.3 | -0.2
O=C(COc1c(Br)cc(Br)c2cccnc12)N1CCc2ccccc2C1 | · | 0.439* | -3.4 | -8.6 | 2.8
N#CCc1ccc(NC(=O)/C=C/c2ccc([N+](=O)[O-])o2)cc1 | · | 0.409* | · | · | 3.5
C[C@@H](N)C(=O)NCC1CCC(C(=O)N[C@@H](Cc2ccccc2)C(=O)O)CC1 (some centres not stated) | · | 0.672 | · | · | ·
NCC12CC3CC(C1)CC(c1ccc(Cl)cc1)(C3)C2 | 3.2 | 0.505* | 2.1 | 1.1 | 15.7
N=C(N)c1ccc(/C=C/c2ccc(C(=N)N)cc2O)cc1 | 7.3 | 0.66 | 5.7 | 3.8 | 75.9*
Cc1nc2ccccc2c(=O)n1N=Cc1c(O)ccc2ccccc12 | · | 0.681 | · | · | ·
CC(C)c1c(C(=O)N/N=C/c2ccc3c(c2)OCO3)nnn1-c1nonc1N | -1.9 | · | 5.5 | -1.8 | 2.6
Nc1ccccc1SCc1cn2ccccc2n1 | 4.5 | 0.617 | 5.3 | 3.5 | 74.9*
Cc1cc(O)cc(OC2OC(CO)C(O)C(O)C2O)c1 (configuration not stated) | · | 0.689 | · | · | ·
Fc1ccc(CN2CCCN(Cc3nc(-c4ccc5c(c4)OCO5)no3)CC2)cc1 | 4.3 | 0.656 | 2.6 | -0.1 | -1.6
CCC(=O)N1CC2(CC(c3cccc(NC(=O)CC(c4ccccc4)c4ccccc4)c3)=NO2)CC1C(N)=O (configuration not stated) | · | 0.644 | · | · | ·
Cc1cc(C(=O)N/N=C/c2ccc(O)c(O)c2O)c(C)n1-c1ccccc1 | 20.4* | · | · | · | -4.4
O=C(Nc1cccnc1)c1ccc(NS(=O)(=O)c2cccc([N+](=O)[O-])c2)cc1 | 1.1 | 0.314* | -3.2 | -0.2 | -1.9
Cc1[nH]c(=O)[nH]c(=O)c1C=NNC(=O)CCNC(=O)OC(C)(C)C | · | 0.666 | · | · | ·
Cc1cccc(NC(=S)N/N=C/c2ccc([N+](=O)[O-])s2)c1 | 10.8 | · | 14.7* | 19.2* | -10.1
O=C1CCC(c2ccccc2)=NN1 | -0.1 | 0.698 | 2.4 | -2.3 | -5.1
CC1c2cccc(O)c2C(O)=C2C(=O)C3(O)C(O)=C(C(N)=O)C(=O)C(N(C)C)C3C(O)C21 (configuration not stated) | · | 0.067* | · | · | ·
SMILES | phage Ecoli inh | E coli growth-1 | AddAB inh | E coli growth-2 | Tat transport
CNS(=O)(=O)c1cccc(C(=O)OCC(=O)Nc2ccc(Cl)cc2F)c1 | 1.8 | 0.69 | 1.4 | 0.8 | 3.3
COc1ccc(C=NN2CCOCC2)cc1O | · | 0.549* | · | · | ·
COC(=O)c1cc(NC(=O)Nc2cccc(Cl)c2)ccc1Cl | 11.7* | 0.515 | 7.3 | 7.0 | -16.2
CCc1ccc2c(COC(=O)C3CC(=O)N(CCc4ccccc4)C3)cc(=O)oc2c1 (configuration not stated) | 1.5 | 0.682 | · | · | 62.9*
O=C(Nc1cccnc1)Nc1cc(Cl)cc(Cl)c1 | 9.6 | 0.501* | 4.3 | 4.4 | -11.1
Cc1ccc(Nc2cc(C)c3c(O)cccc3n2)cc1C | 1.2 | 0.503* | 3.9 | 1.6 | 7.5
CCCCNC(=S)Nc1ccc(Cl)cc1 | 2.6 | 0.649 | 2.9 | 1.6 | -3.3
COc1ccc(/C=C2\SC(=O)N(CCNC(=O)C3CC(=O)N(c4ccccc4)C3)C2=O)cc1 (configuration not stated) | 3.1 | 0.705 | 9.1 | 12.0* | 6.7
O=C(Nc1ccc([N+](=O)[O-])cc1)Nc1ccc(Cl)cc1F | 10.7 | 0.651 | 7.0 | 9.8* | -3.0
CCN(CC)c1ccc(C=Nn2c(C)cc(C)cc2=O)cc1 | · | 0.673 | · | · | ·
O=C(Oc1ccc(C=NNC(=O)c2ccccc2O)cc1)c1ccccc1 | · | 0.711 | · | · | ·
Cc1ccc(-n2[nH]c(C)c(C=Nc3ccc(S(=O)(=O)Nc4nccs4)cc3)c2=O)cc1 | · | 0.658 | 12.6* | 8.5 | ·
Cc1cc(C)c(S(=O)(=O)/N=C2/C=C(Sc3ncn[nH]3)C(=O)c3ccccc32)cc1C | 11.1* | · | 5.1 | 4.5 | -9.1
Cc1cccc(N2C(=O)Cc3ccccc3C2=O)c1 | 0.2 | 0.533* | 0.2 | -0.4 | -5.7
CC(=NNC(=O)C(O)(c1ccccc1)c1ccccc1)c1ccc([N+](=O)[O-])o1 | · | 0.709 | · | · | ·
CC(C)CC(CN1C(N)=NCC1C)NC(=O)CC12CC3CC(CC(C3)C1)C2 (configuration not stated) | · | 0.67 | · | · | ·
Oc1c(C(Nc2cccc(C(F)(F)F)c2)c2ccncc2)ccc2cccnc12 (configuration not stated) | 0.8 | 0.646 | -7.0 | -9.5 | 4.1
CC(O)C1CNC(=O)C(=O)N1CCC12CC3CC(CC(C3)C1)C2 (configuration not stated) | · | 0.71 | · | · | ·
COc1cc(C=NN=C(N)N)ccc1OCc1ccc(Cl)cc1 | · | 0.509* | · | · | ·
O=C(Nc1cccc(Cl)c1)c1cccc(Oc2ccc([N+](=O)[O-])cc2Cl)c1 | 3.7 | 0.718 | 2.4 | 1.6 | -1.8
CNS(=O)(=O)c1cccc(C(=O)OCC(=O)Nc2cc(F)ccc2F)c1 | 0.4 | 0.7 | 3.3 | 10.6* | -11.9
CCC(=NNC(=O)c1cc(C)nc2ccccc12)c1ccc(C)s1 | · | 0.654 | · | · | ·
O=C(N/N=C\c1ccc([N+](=O)[O-])o1)c1cncc(Br)c1 | 3.4 | · | 8.6 | 4.7 | -18.6
Cc1ccc(CCNC(=O)c2cc(S(=O)(=O)N3CCOCC3)cn2C)cc1 | 0.8 | 0.709 | -0.2 | 1.5 | -5.9
O=C1CCC(O)CCN1CCC(Sc1ccc(Br)cc1)c1ccccc1 (configuration not stated) | · | 0.698 | · | · | ·
SMILES | phage Ecoli inh | E coli growth-1 | AddAB inh | E coli growth-2 | Tat transport
CC12CCC(C(=O)N(CSC(=S)NN=Cc3ccccc3O)C1=O)C2(C)C (configuration not stated) | · | 0.705 | · | · | ·
C[n+]1cccc2c(Br)ccc([O-])c21 | 2.2 | 0.648 | 0.8 | -3.8 | 2.5
CCOc1ccc(Cc2onc3c2C(=O)CC(C)(C)C3)cc1OCC | 1.5 | 0.678 | 1.9 | 2.3 | 5.6
CC(C)c1ccc2[nH]c3c(c2c1)C1CCN2C(=O)CCCC(C3)C12 (configuration not stated) | · | 0.661 | · | · | ·
CCCCCCCCCCCCCCCC[n+]1cccc2ccccc21 | 4.3 | 0.0925* | 6.0 | 4.3 | 4.9
COc1ccc(C=CC(=O)c2ccccc2O)cc1 | · | 0.662 | · | · | ·
O=C(Nc1ccccc1C(=O)NC1CC1)c1ccc([N+](=O)[O-])o1 | 15.7* | 0.525 | · | · | -2.5

Bioassay records: PubChem, several laboratories
